Screens as filed in PubChem.
VDR inhibitor: blocks the human vitamin D receptor. P11473. VDR-SRC2-3 peptide fluorescence polarization, 2 h. Potency, µM, for inactives: max response, negative = inhibition, most hits filed as inhibitors. hit rate 0.93% among 400,000
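Signal is fluorescence polarization, reporting how far test compounds block the interaction of VDR with the SRC2-3 coregulator peptide after a 2 h room-temperature incubation.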
rTrxR1 inhibitor: rat TrxR1 inhibition. recombinant rTrxR1, NADPH fluorescence consumption, selenite substrate. Potency, µM (titrated, usually from 114 µM), inactives show at the top dose activity change, negative = inhibition, usual class: inhibitors. AID 588453. hit rate 1% among 390,000; further: nearly all actives have a fitted effect of over 65% in size
Target sequence (O89049 whole entry, looked up): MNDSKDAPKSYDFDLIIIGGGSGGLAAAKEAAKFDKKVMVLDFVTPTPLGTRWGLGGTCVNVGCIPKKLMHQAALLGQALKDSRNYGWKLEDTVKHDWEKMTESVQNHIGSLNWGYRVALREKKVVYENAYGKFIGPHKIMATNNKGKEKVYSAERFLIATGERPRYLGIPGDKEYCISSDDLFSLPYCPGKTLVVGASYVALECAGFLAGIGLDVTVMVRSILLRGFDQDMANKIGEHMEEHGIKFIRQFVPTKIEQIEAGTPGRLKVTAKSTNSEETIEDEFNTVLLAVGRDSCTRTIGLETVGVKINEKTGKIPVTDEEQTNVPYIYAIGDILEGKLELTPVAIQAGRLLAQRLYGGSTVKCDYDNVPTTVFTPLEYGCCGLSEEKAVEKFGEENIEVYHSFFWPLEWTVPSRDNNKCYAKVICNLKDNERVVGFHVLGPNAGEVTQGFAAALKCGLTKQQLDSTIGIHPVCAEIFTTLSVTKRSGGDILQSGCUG
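Rat TrxR1 (90 nM in the dispensed reagent) was pre-reduced with 400 uM NADPH for 5 min at room temperature, then incubated with compound for 15 min. After 400 uM selenite was added, NADPH fluorescence (Ex 340/Em 450 nm) was followed for 8 min.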
TrxR1 substrate: is turned over as a substrate by rat TrxR1 | O89049 | purified TrxR1 substrate turnover, NADPH consumption readout | Potency, µM (top dose mostly 114 µM), for inactives: at the top dose activity change, negative = substrate turnover | hit rate 0.01% among 390,000 | AID 588456; further: nearly all actives have a fitted effect of over 50% in size
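Rat TrxR1, dispensed at 90 nM, was prereduced with 400 uM NADPH (final) for 5 min at ~22 deg C, then incubated with compound 15 min before 400 uM selenite. A first-read NADPH fluorescence drop versus no-compound background flagged substrates.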
KAT2A inh: blocks human GCN5L2 histone acetyltransferase | Q92830 | GCN5L2 HAT assay, ThioGlo1 CoA-SH fluorescence | hit rate 0.21% among 390,000 | Potency, µM (doses to about 58.9 µM), without a hit: at the top dose activity change, negative = inhibition, actives largely listed as inhibitors | AID 504327
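Compounds, pin-transferred from DMSO stocks, meet 20nM GCN5L2 for 15 min before the reaction begins with H3(1-25) peptide (75uM) and acetyl-CoA (70uM). Thiol-reactive ThioGlo1 reports CoA release over 20 min at room temperature.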
Numbers without * were called inactive; ? = inconclusive; / = not tested or not shown; ! = not confirmed by another sample; [ ] = remark or other dose. Sampled rows, rich in hits. Any-hit rate of the full collection: about 1.8%. The call rests on the fitted dose curve; in most records, active means well fitted curve in the direction sought with a large enough effect; inconclusive means small, poorly fitted or top-dose-only effect, or another doubt; inactive means no such curve, though single readings can be large; an effect the other way counts as inactive or inconclusive. On the % scale 0 is the no-effect control and ±100 the full control effect; potency means the concentration at half of the fitted maximal effect.

SMILES	VDR inhibitor	rTrxR1 inhibitor	TrxR1 substrate	KAT2A inh
O=C(/C=C/c1c(F)cccc1Cl)c1ccc(O)cc1	79µM*	?	3%	-7%
CCCc1c(OCCCCc2nn[nH]n2)ccc(C(C)=O)c1O	45µM*	10%	-5%	2%
COc1ccc(NC(=O)c2sc(=S)[nH]c2N)cc1	50µM*	?	-10%	?
Cc1ccc(/C=C2\C(=O)ON=C2c2ccccc2)o1	?	17%[57.1 µM]	-11%	-1%
CC(C)C[C@@H](NC(=O)[C@@H](Cc1ccccc1)NC(=O)c1cnccn1)B(O)O	14%	/	/	-8%
COc1cccc(NC(=O)c2sc3nc(C)c(C(=O)Nc4ccc(C)cc4C)c(-c4cccs4)c3c2N)c1	-24%	1%	-2%	18µM*
CCCc1sc(N2CCCC(C(N)=O)C2)nc1-c1ccccc1 (configuration not stated)	79µM*	3%	-4%	3%
COc1cc(Cl)c(CC(=O)NO)cc1OC	/	13%	11%	/
CCCNC(=O)CCSc1nc(-c2ccc3c(c2)OCO3)cc(C(F)(F)F)n1	-14%	6%	7%	2%
O=[N+]([O-])c1cccc(S(=O)(=O)c2cccc([N+](=O)[O-])c2)c1	-2%	-14%[57.1 µM]	4%	-5%
Oc1c(CN2CCOCC2)cc(CN2CCOCC2)c(O)c1O	20µM*	-67%[57.1 µM]	2%[57.1 µM]	/
O=[N+]([O-])c1ccc(Sc2cc[n+]([O-])c3ccccc23)c([N+](=O)[O-])c1	?	?	-3%[57.1 µM]	1%
CC(/C=N/n1c(-c2ccc(Cl)cc2)n[nH]c1=S)=C\c1ccco1	-14%	?	7%[0.457 µM]	-16%
O=C(/C=C/c1ccccc1)c1ccccn1	40µM*	?	9%[57.1 µM]	-3%
CN(C)C1(CNC(=O)COc2cccc(Cl)c2)CCCCC1	-6%	25%	3%	-14%
C/C=C(\C)CN1CCN(c2ccccc2)CC1	-6%	-6%	-9%	32µM*
C[n+]1ccc(/C=N/Nc2nc(Cl)c(C#N)c(Cl)c2Cl)cc1	-2%	3.5µM*	-18%	-12%
O=C(O)Cn1c(C(=O)Nc2nc(-c3ccccc3Cl)cs2)cc2ccccc21	56µM*	/	/	?
Cn1c(SCC(=O)NCc2ccco2)nnc1-c1cccc(NC(=O)c2ccccc2)c1	/	-4%	-4%	/
CCSc1ccccc1C(=O)n1nnc2ccccc21	50µM*	?	1%	/
Cc1ccc(C(=O)CSc2nnc(-c3ccco3)n2C)cc1	50µM*	13%[57.1 µM]	7%[57.1 µM]	-3%
CC(C)(C)C(=O)/C(C#N)=C/c1cccs1	-9%	-1%[57.1 µM]	-5%[57.1 µM]	-25%
Cc1cccc(NC(=S)N/C(=N/S(=O)(=O)c2ccccc2)c2ccccc2)c1	89µM*!	16µM*	2%	1%
Cc1cc2c(cc1NC(=O)c1ccc(C(C)(C)C)cc1)n(C)c(=O)c(=O)n2C	10%	2%[57.1 µM]	0%[57.1 µM]	-1%
CSc1ccccc1NC(=S)Nc1ccc(S(N)(=O)=O)cc1	-13%	-21%[57.1 µM]	4%[57.1 µM]	-1%
SMILES	VDR inhibitor	rTrxR1 inhibitor	TrxR1 substrate	KAT2A inh
COc1cc2c(cc1NC(=O)CSc1nnc(Cc3cccs3)n1Cc1ccco1)oc1ccccc12	?	14µM*	2%[57.1 µM]	-13%
O=C(NC(=S)NNS(=O)(=O)c1ccc(Cl)cc1)c1cccnc1	-15%	18µM*	9%	-6%
O=C(C[n+]1ccc2ccccc2c1)c1ccc(F)cc1	/	-6%	11%	/
Cc1c(N=Cc2cc3c(cc2[N+](=O)[O-])OCO3)cccc1[N+](=O)[O-]	89µM*	-28%	-1%	/
CCOC(=O)c1c(NC(=O)COc2ccccc2Br)sc2c1CCCCC2	89µM*	0%	1%	-4%
COC(=O)CSC1=C(C#N)C(=O)NC2(CCCCC2)S1	?	-13%[57.1 µM]	-2%[57.1 µM]	?
